Test results taken from PubChem BioAssay (NCATS).
Inconclusive results are not listed. Activity calls are given as the source filed them. Calls come from the whole dose curve; as a rule, active = well fitted curve in the direction sought with a large enough effect; inconclusive = small, poorly fitted or top-dose-only effect, or another doubt; inactive = no such curve, though single readings can be large; an effect the other way counts as inactive or inconclusive.

Columns and labels:
[1] = Cell Viability - H-4-II-E (AID 543);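 note: cells exposed to compound for 40 hours; % is set by controls: 0 for no effect and ±100 for the full control effect; nearly all actives have a fitted effect of over 35% in size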
Summary of the method: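 AC50 from Hill-modelled qHTS concentration-response curves. H-4-II-E rat hepatoma cells in complete medium, 40 hr exposure at 37 °C, viability by CellTiter-Glo ATP luminescence.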

[2] = Cell Viability - SH-SY5Y (AID 544); settings: SH-SY5Y neuroblastoma cell viability; viability change, negative = cytotoxic: at 92.2 µM (top of the series);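 note: cells exposed to compound for 40 hours; nearly all actives have a fitted effect of over 55% in size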
Summary of the method: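 Quantitative HTS in SH-SY5Y neuroblastoma cells, 40 hr treatment at 37 °C, ATP content by luciferase luminescence; AC50 from Hill fits.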

[3] = Cell Viability - Renal Proximal Tubule (AID 545);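 note: cells exposed to compound for 40 hours; nearly all actives have a fitted effect of over 40% in size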
Summary of the method: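 Cytotoxicity is scored as a concentration-dependent drop in cellular ATP in primary rat renal proximal tubule cells exposed for 40 hr. AC50 derives from Hill modelling.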

[4] = Cell Viability - Mesenchymal (AID 546);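 note: cells exposed to compound for 40 hours before reading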
Summary of the method: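 In this qHTS cytotoxicity format, glomerulus-derived human mesenchymal kidney cells received compound for 40 hr, then luciferase-based ATP quantitation. Concentration-response data were fitted with the Hill equation.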

[5] = Cellular Toxicity (caspase-3) HepG2 (AID 654);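 note: cells exposed to compound for 16 hours before reading; 0% = DMSO alone and 100% = caspase signal from 100 µM tamoxifen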
Summary of the method: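 Concentration-response AC50 values reflect caspase-3/7 induction in HepG2 cells after 16 hours of compound exposure, quantified by luminescence from liberated aminoluciferin and referenced to 100 uM tamoxifen as full stimulation.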

[6] = Cellular Toxicity (caspase-3) Jurkat (AID 655); settings: Jurkat caspase-3 activation, luminescence; caspase-3 activation: at 92.2 µM (top of the series), DMSO = 0%, tamoxifen = 100%;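 note: cells exposed to compound for 16 h at 37 °C before reading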
Summary of the method: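 Caspase 3/7 activation is scored as increased luminescence in Jurkat cells cultured with compound for 16 hours in complete medium. AC50 values come from Hill fits of qHTS concentration-response data normalized to DMSO and 100 uM tamoxifen controls.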

[7] = Cellular Toxicity (caspase-3) HUV-EC-C (AID 656);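 note: cells exposed to compound for 16 h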
Summary of the method: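 Read-out: luminescence proportional to caspase 3/7 activity, measured 20 min after adding Caspase-Glo 3/7 reagent. Cells (HUV-EC-C) had received compound for 16 hr at 37°C. Increases relative to DMSO and 100 uM tamoxifen gave concentration-response AC50 values.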

[8] = Cellular Toxicity (caspase-3) SHSY5Y (AID 657);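 note: cells exposed to compound for 16 hours at 37 °C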
Summary of the method: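 Cells plated and incubated 5 h at 37 °C, dosed over a concentration range, incubated 16 h, then given Caspase-Glo 3/7 reagent for 1 h at room temperature before luminescence reading. Staurosporine (10 uM) defined full stimulation.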

[9] = Cellular Toxicity (caspase-3) BJ (AID 658);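 note: 0% = DMSO basal and 100% = 10 µM staurosporine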
Summary of the method: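 Plated BJ cells (1000/well) rested 5 hr, received compound for 16 hr at 37 °C, then Caspase-Glo 3/7 reagent for 1 hr at room temperature before luminescence reading.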

[10] = Cellular Toxicity (caspase-3) MRC-5 (AID 659);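 note: cells exposed to compound for 16 h at 37 °C; 0% = DMSO basal and 100% = 10 µM staurosporine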
Summary of the method: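 Apoptosis readout in MRC-5 cells: luciferase light generated after caspase 3/7 cleaves a peptide-aminoluciferin substrate, measured post 16 hr compound incubation at 37 °C.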

C1CCCC1
inactive: Potency [1] | Potency [2] | Potency [3] | Potency [4] | Potency [5] | caspase-3 activation [6] -0.234% | outcome [7] | outcome [8] | outcome [9] | outcome [10]

CCOCCO
inactive: Potency [1] | Potency [2] | Potency [3] | Potency [4] | Potency [5] | caspase-3 activation [6] 0.459% | outcome [7] | outcome [8] | outcome [9] | outcome [10]

O=[N+]([O-])c1cccc(C(F)(F)F)c1
inactive: Potency [1] | Potency [2] | Potency [3] | Potency [4] | Potency [5] | caspase-3 activation [6] 0.763% | outcome [7] | outcome [8] | outcome [9] | outcome [10]

Nc1c(Cl)cc(Cl)cc1Cl
inactive: Potency [1] | Potency [2] | Potency [3] | Potency [4] | Potency [5] | caspase-3 activation [6] 1.83% | outcome [7] | outcome [8] | outcome [9] | outcome [10]

C=C(C)C1CC=C(C)C(OC(C)=O)C1 (stereo not drawn)
inactive: Potency [1] | Potency [2] | Potency [3] | Potency [4] | Potency [5] | caspase-3 activation [6] 0.979% | outcome [7] | outcome [8] | outcome [9] | outcome [10]

Nc1cccc(O)c1
inactive: Potency [1] | Potency [2] | Potency [3] | Potency [4] | Potency [5] | caspase-3 activation [6] 0.69% | outcome [7] | outcome [8] | outcome [9] | outcome [10]

Nc1ccc(Cl)cc1[N+](=O)[O-]
inactive: Potency [1] | Potency [2] | Potency [3] | Potency [4] | Potency [5] | caspase-3 activation [6] -0.00309% | outcome [7] | outcome [8] | outcome [9] | outcome [10]

Nc1nc2ccccc2[nH]1
inactive: Potency [1] | Potency [2] | Potency [3] | Potency [4] | Potency [5] | caspase-3 activation [6] 10.5% | outcome [7] | outcome [8] | outcome [9] | outcome [10]

O=Cc1ccc(C(=O)O)cc1
inactive: Potency [1] | Potency [2] | Potency [3] | Potency [4] | Potency [5] | caspase-3 activation [6] 0.522% | outcome [7] | outcome [8] | outcome [9] | outcome [10]

CC(=O)Nc1ccc(C)cc1
inactive: Potency [1] | Potency [2] | Potency [3] | Potency [4] | Potency [5] | caspase-3 activation [6] 1.97% | outcome [7] | outcome [8] | outcome [9] | outcome [10]

Cc1cccc2ccccc12
inactive: Potency [1] | Potency [2] | Potency [3] | Potency [4] | Potency [5] | outcome [7] | outcome [8] | outcome [9]

Cc1ccc(C(=O)O)cc1
inactive: Potency [1] | Potency [2] | Potency [3] | Potency [4] | Potency [5] | caspase-3 activation [6] 1.89% | outcome [7] | outcome [8] | outcome [9] | outcome [10]

CO[Si](CCCNCCC[Si](OC)(OC)OC)(OC)OC
inactive: Potency [1] | Potency [2] | Potency [3] | Potency [4] | Potency [5] | caspase-3 activation [6] 2.91% | outcome [7] | outcome [8] | outcome [9] | outcome [10]

C=C(C)C(=O)OCC(C)C
inactive: Potency [1] | Potency [2] | Potency [3] | Potency [4] | Potency [5] | caspase-3 activation [6] 0.091% | outcome [7] | outcome [8] | outcome [9] | outcome [10]

Cc1cccc2sc(N)nc12
inactive: Potency [1] | Potency [2] | Potency [3] | Potency [4] | Potency [5] | caspase-3 activation [6] -0.319% | outcome [7] | outcome [8] | outcome [9] | outcome [10]

Nc1cc([N+](=O)[O-])ccc1C(=O)O
inactive: Potency [1] | Potency [2] | Potency [3] | Potency [4] | Potency [5] | caspase-3 activation [6] -2.73% | outcome [7] | outcome [8] | outcome [9] | outcome [10]

O=C1OC(=O)c2cc([N+](=O)[O-])ccc21
inactive: Potency [1] | Potency [2] | Potency [3] | Potency [4] | Potency [5] | caspase-3 activation [6] -2.27% | outcome [7] | outcome [8] | outcome [9] | outcome [10]

Cc1cc([N+](=O)[O-])ccc1N
inactive: Potency [1] | Potency [2] | Potency [3] | Potency [4] | Potency [5] | outcome [7] | outcome [8] | outcome [9] | outcome [10]

CC(=O)c1ccc([N+](=O)[O-])cc1
inactive: Potency [1] | Potency [2] | Potency [3] | Potency [4] | Potency [5] | caspase-3 activation [6] 0.818% | outcome [7] | outcome [8] | outcome [9] | outcome [10]

Cc1cccc(C(=O)O)c1[N+](=O)[O-]
inactive: Potency [1] | Potency [2] | Potency [3] | Potency [4] | Potency [5] | outcome [7] | outcome [8] | outcome [9]

NC(=O)c1ccccc1[N+](=O)[O-]
inactive: Potency [1] | Potency [2] | Potency [3] | Potency [4] | Potency [5] | caspase-3 activation [6] -0.0168% | outcome [7] | outcome [8] | outcome [9] | outcome [10]

c1ccc2[nH]cnc2c1
inactive: Potency [1] | Potency [2] | Potency [3] | Potency [4] | Potency [5] | caspase-3 activation [6] 1.18% | outcome [7] | outcome [8] | outcome [9] | outcome [10]

C=C(C)OC(C)=O
inactive: Potency [1] | Potency [2] | Potency [3] | Potency [4] | Potency [5] | caspase-3 activation [6] -0.77% | outcome [7] | outcome [8] | outcome [9] | outcome [10]

O=C(O)c1cccc(Cl)c1Cl
inactive: Potency [1] | Potency [2] | Potency [3] | Potency [4] | Potency [5] | caspase-3 activation [6] 0.107% | outcome [7] | outcome [8] | outcome [9] | outcome [10]

C1CCC2OC2C1 (stereo not drawn)
inactive: Potency [1] | Potency [2] | Potency [3] | Potency [4] | Potency [5] | caspase-3 activation [6] 0.319% | outcome [7] | outcome [8] | outcome [9] | outcome [10]

O=CNc1ccccc1
inactive: Potency [1] | Potency [2] | Potency [3] | Potency [4] | Potency [5] | outcome [7] | outcome [8] | outcome [9]
